# Source: PubChem BioAssay AID1259421 (Broad Institute, 2018)
# Values joined by “and” are separate entries in the source; they are usually repeats but may differ in a detail not shown here. Equal values may be shown once. Out of some 6,400 compounds screened, about 610 (9.5%) were called active. The sample holds actives, similar compounds and a random draw of the others, so the mix is not that of the screen. Cut-off read from the data, not from the text of the source: active = activity change below about -70%; inconclusive = no clear call, values can overlap the other calls; inactive = above that. Some compounds were tested as several samples or in several runs, with calls that do not always agree.
# Test: Toxoplasma gondii ME49Luc growth in HeLa cells, luciferase, no IFN-y, primary screen (AID 1259421)
# Settings: T. gondii ME49Luc in HeLa, 72 h, stronger effect = lower value, concentration not given here
row,SMILES,"activity change, negative = inhibition"
1,Oc1c(I)cc(Cl)c2cccnc12,24.2% (inactive)
2,C[C@@H](Oc1cc(-c2cnn(C3CCNCC3)c2)cnc1N)c1c(Cl)ccc(F)c1Cl,-43.1% (inactive) and -79.1% (active)
3,C[N+](C)(C)C[C@H](O)CC(=O)O,9.13% (inactive)
4,CN([NH2+][O-])c1cc(O)ccc1O,11.6% (inactive)
5,O=C(CS(=O)Cc1ccco1)NC/C=C\COc1cc(CN2CCCCC2)ccn1 (configuration not stated),8.76% (inactive)
6,Nc1ncnc2c1ncn2[C@@H]1O[C@H](COP(=O)(O)OP(=O)(O)OP(=O)(O)OP(=O)(O)OC[C@H]2O[C@@H](n3cnc4c(N)ncnc43)C(O)C2O)C(O)C1O (some centres not stated),-3.47% (inactive)
7,C=CC(C)(O)CCC=C(C)C (configuration not stated),11.3% (inactive)
8,N#C/C(=C/c1ccc(O)c(O)c1)C(=O)NCCCCc1ccccc1,28.9% (inactive)
9,CC[C@@H](C)Nc1cc(C(=O)NC2CC3CCC(C2)N3c2ccc(C(=O)C3CC3)cn2)c(C)cc1C(N)=O (some centres not stated),-89.6% (active)
10,CCOC(=O)C(CCc1ccccc1)NC1CCc2ccccc2N(CC(=O)O)C1=O (configuration not stated),3.98% (inactive)
11,COc1ccc2cc1Oc1ccc(cc1)C[C@H]1c3cc(c(OC)cc3CCN1C)Oc1c(OC)c(OC)cc3c1[C@H](C2)N(C)CC3,-77.3% (active) and 18.9% (inactive)
12,CO/N=C(/C(=O)NC1C(=O)N2C(C(=O)O)=C(CSc3nc(=O)c(=O)[nH]n3C)CSC12)c1csc(N)n1 (configuration not stated),-0.639% (inactive)
13,COc1ccc2c(c1)CCC1C2CC[C@@]2(C)C1CC[C@@H]2O (some centres not stated),-9.49% (inactive)
14,COc1ccc2c(O[C@H]3CC4C(=O)N(C)CCCC/C=C\[C@@H]5C[C@@]5(C(=O)NS(=O)(=O)C5CC5)NC(=O)[C@@H]4C3)cc(-c3nc(C(C)C)cs3)nc2c1C (some centres not stated),-71.4% (active)
15,c1ccc(-c2n[nH]c3c2oc2ccccc23)cc1,129% (inactive) and 2.12% (inactive)
16,O=C(NNc1nc2cc(F)ccc2n2cccc12)c1cnccn1,-77.3% (active)
17,Cc1csc(-c2nnc(Nc3ccc(Oc4ncccc4-c4ccnc(N)n4)cc3)c3ccccc23)c1,-85.1% (active)
18,COC(=O)C[C@H]1C(C)(C)[C@@H](OC(C)=O)[C@@H]2CC3=C4CC(=O)O[C@@H](c5ccoc5)[C@]4(C)CCC3[C@@]1(C)C2=O (some centres not stated),13.2% (inactive)
19,COC(F)(F)C(Cl)Cl,19.6% (inactive)

row,SMILES,"activity change, negative = inhibition"
1,COc1cc2c(c(OC)c1OC)-c1c(cc3c(c1OC)OCO3)C[C@H](C)[C@@H](C)C2,13.7% (inactive)
2,CO/N=C(/C(=O)N[C@@H]1C(=O)N2C(C(=O)OCOC(=O)C(C)(C)C)=C(/C=C/c3scnc3C)CS[C@H]12)c1csc(N)n1,2.91% (inactive)
3,O=C(O)c1cc(=O)c2ccccc2o1,5.57% (inactive) and 14.8% (inactive)
4,C[C@H]1OC(O)[C@H](O)[C@H](O)[C@H]1O (some centres not stated),-0.633% (inactive)
5,CC(=O)c1cc([N+](=O)[O-])c(Sc2ccc(F)cc2F)s1,-85.3% (active)
6,CC1C(=O)C(=O)[C@@H]2O[C@@H]2C1=O (some centres not stated),7.42% (inactive)
7,C[C@H]1CC2C([C@@H](O)C[C@@]3(C)C2CC[C@]3(O)C(=O)COC(=O)CCC(=O)O)[C@@]2(C)C=CC(=O)C=C12 (some centres not stated),5.48% (inactive) and 3.76% (inactive)
8,CC12CCC(C(=O)N(CCCCN3CCN(c4ccccn4)CC3)C1=O)C2(C)C (configuration not stated),-4.45% (inactive)
9,CN(C)C(=O)NC1CCC(CCN2CCN(c3cccc(Cl)c3Cl)CC2)CC1 (configuration not stated),3.31% (inactive)
10,COc1cccc(Nc2ncnn3ccc(CN4CC[C@@H](N)[C@H](O)C4)c23)c1,-86.2% (active)
11,CN1C2CC(OC(=O)C(CO)c3ccccc3)CC1C1OC12 (configuration not stated),11.1% (inactive)
12,O=C(NC1CCOCC1)c1ccc(-c2cc(-c3cn[nH]c3-c3ccccn3)ccn2)cc1,-1.45% (inactive)
13,CC(C)CN(C[C@@H](O)[C@H](Cc1ccccc1)NC(=O)O[C@H]1CCOC1)S(=O)(=O)c1ccc(N)cc1,0.811% (inactive)
14,NC(=O)c1nc(F)c[nH]c1=O,2.13% (inactive)
15,Brc1c(Br)c(Br)c2n[nH]nc2c1Br,5.07% (inactive) and 22.5% (inactive)
16,Cc1ccc(/C(=C\CN2CCCC2)c2ccccn2)cc1,0.786% (inactive) and 2.04% (inactive)
17,CC(=O)S[C@@H]1CC2=CC(=O)CC[C@]2(C)[C@H]2CC[C@@]3(C)[C@@H](CC[C@@]34CCC(=O)O4)[C@H]12,-13.5% (inactive) and -2.91% (inactive)
18,c1cnc(SCc2cccnc2)nc1,15.1% (inactive)
